The subject of the first test is PPARa:RXRa (NR concentration 270 nM, RXRa partner concentration 90 nM). As to the kind of experiment: PBM binding z-score (relative to random genomic background probes); higher = stronger binding; sequences stand for … in GC…GCGATTGACAGCGTAGAATGAAGG
In a few lines:
(§1)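 Binding buffer was PBS pH 7.4 with 2% milk, 0.02% Triton X-100, 1 mM DTT, 0.2 mg/mL BSA and 0.4 mg/ml salmon testes DNA. In it, ligand-free nuclear receptor dimers were incubated 1 h on custom Agilent 4×180K protein-binding microarrays carrying double-stranded probes. Antibodies against each partner (one per run) detected binding, and z-scores were calculated against random background probes after regression normalization of scanned fluorescence.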
Take CCTAGTGGGCCATTCAGAGGTCATTGATCATATG: the PBM binding z-score was found to be 3.98.

Regarding TAGCCTAGGTCATGGTCCAGTATACCACGCGAAC, the PBM binding z-score was determined as 3.96.

Regarding CAAACTAGGTCAAAGGTCTAAGTCGAGCCAACCA, the PBM binding z-score amounted to 6.51.

Regarding CCTACTGGGCCATCAGGTCATAGATATCAACGTT, the PBM binding z-score turned out to be 2.72.

TCTATTAGTTGGTTAGGGCAACCGAAACAGCGGA registered a PBM binding z-score of 0.448.

In turn, CGTCCAAGGTTAGCAGGTCAGTGAAAGCGACGTG showed a PBM binding z-score of 2.44.

GGTGCTAGGTCAGGTTGGTCAGCTAACGGGTACG: the PBM binding z-score came to 1.71.

The sequence TTACCAAGGTGGGCTGAGGTCGTTGATCCAACTC returned a PBM binding z-score of 0.97.

As for CAAACTAGGTCAAAGGTCATAGTCGAGCCAACCA, the PBM binding z-score turned out to be 7.62.

For GCTGTTAGTTGAAAGGGCAACCGAATGATTCTCG, the PBM binding z-score is 2.12.

As for CGAACTAGGTCAGCCAGGACAGTGAATACATTGA, the PBM binding z-score stood at 3.55.

CCTACTGGGCCATCAGGTCATGGATATCAACGTT registered a PBM binding z-score of 3.14.

As for GGAACGAGGGCATTCGAGTTGATGGCATGGCGAT, the PBM binding z-score came out at 1.31.

In the case of TAGCCTTGGTCAGATCGGGCCAGTATACGCTATA, the PBM binding z-score was -0.565.

With AGAATGAGGTTAAGATCAGGGACACAGAATACAT, the PBM binding z-score was found to be 3.55.

Turning to AGTCAAAGTTCACTAGGTGACGTAAGATTCAGCT, the PBM binding z-score stood at 5.06.

In turn, GCTGCTAGGTCAACTGATGGTCAGTTAAAGCTCG displayed a PBM binding z-score of 3.74.

Turning to GGCACGAGGGCATTCGAGTTGATAGCATGGCGAT, the PBM binding z-score came out at 0.942.

The sequence ACTCGGAGGACAAAGGTCAGAGCAACGCCAGTGA showed a PBM binding z-score of 5.14.

The sequence ACTCGGAGAACAAAGGTCAGAGCTACGCCAGTGA showed a PBM binding z-score of 4.69.

In turn, TAGCCTAGGTCATGGGCCCGTATACCACGCGAAC yielded a PBM binding z-score of 4.

For the sequence ATATGTAGATTAAGGGTCATTCAGGTTGGTTCGC, the PBM binding z-score came to 4.74.

With CGTCAAAGTTCAACCAAGGTAACGTAAAGCACGC, the PBM binding z-score was found to be 5.02.

As to GATACAGGGTCAGTTAGAGGCCAGAGTATGGAAA, the PBM binding z-score came to 3.64.

Take ACATGTAGGTTAGCTGGGGTCATTCAGACTAGGC: the PBM binding z-score was 4.85.

As to TCTATTAGTTGATTAGGGCAAACGAAACAGCGGA, the PBM binding z-score was determined as 0.691.

As to AGTCAAAGTTCAGGACGAGGTAACCTAAAGCACG, the PBM binding z-score is 3.49.

On to CGTCCAAGGTCAGGGAGGTCAGTGAATGCCGAGT, for which the PBM binding z-score stood at 5.2.

As for GCGACTGGGGCATCAGCAGGTTAACATAACTTAA, the PBM binding z-score worked out at 1.27.

CCTACTGGGCCAAGGTCATTGATCAGTCAAAGCA returned a PBM binding z-score of 4.1.

TAGCCTAGGTCATGCGGGCCAGTCTAGTGTCGGC had a PBM binding z-score of 3.43.

Take ATCGAAAGGTCGAAGGTGAGTTTACCCACCCGAA: the PBM binding z-score was 4.78.

In the case of GCAGACAGGTGAAACGTAGGTAACTCAGGGTGGC, the PBM binding z-score was found to be 0.799.

Turning to TCATACAGGTGAAGGTAACTCAGGTACGCAGTCG, the PBM binding z-score came out at 1.68.

TAGCCTAGGTCATTCAGGGGCCAATATAGAAAGC had a PBM binding z-score of 3.97.

Turning to CCTCACGGGTCAAGGTTATAGCACGGGTGGTACG, the PBM binding z-score stood at 4.38.

TCGAGTGGGTTAGTCGGGGCATTCAGCCAACATA yielded a PBM binding z-score of 0.659.

With CAAACTAGGCCAAAGGTCAAAGTCGAGCCAACCA, the PBM binding z-score is 7.88.

Regarding CAAACTAGGGCACCGGAAGGTCAAAGTCCGCATG, the PBM binding z-score worked out at 4.89.

For CTCGAAATGTCGGTTGAGGTGAGTATACGGATAA, the PBM binding z-score turned out to be 0.0141.

The test system of a further test is PPARg:RXRa (NR concentration 180 nM, RXRa partner concentration 90 nM). The test is described as above. In a few lines: as §1
For CCTAGTGGGCCATTCAGAGGTCATTGATCATATG, the PBM binding z-score amounted to 2.23.

The sequence TAGCCTAGGTCATGGTCCAGTATACCACGCGAAC registered a PBM binding z-score of 3.3.

CAAACTAGGTCAAAGGTCTAAGTCGAGCCAACCA: the PBM binding z-score came out at 12.

Take CCTACTGGGCCATCAGGTCATAGATATCAACGTT: the PBM binding z-score was 3.22.

In turn, TCTATTAGTTGGTTAGGGCAACCGAAACAGCGGA registered a PBM binding z-score of -0.169.

For CGTCCAAGGTTAGCAGGTCAGTGAAAGCGACGTG, the PBM binding z-score was 1.18.

GGTGCTAGGTCAGGTTGGTCAGCTAACGGGTACG came in with a PBM binding z-score of 1.

With TTACCAAGGTGGGCTGAGGTCGTTGATCCAACTC, the PBM binding z-score was -0.473.

Sequence CAAACTAGGTCAAAGGTCATAGTCGAGCCAACCA displayed a PBM binding z-score of 14.

GCTGTTAGTTGAAAGGGCAACCGAATGATTCTCG displayed a PBM binding z-score of 1.42.

The sequence CGAACTAGGTCAGCCAGGACAGTGAATACATTGA showed a PBM binding z-score of 6.1.

CCTACTGGGCCATCAGGTCATGGATATCAACGTT showed a PBM binding z-score of 3.59.

With GGAACGAGGGCATTCGAGTTGATGGCATGGCGAT, the PBM binding z-score was found to be 0.637.

TAGCCTTGGTCAGATCGGGCCAGTATACGCTATA yielded a PBM binding z-score of -0.0905.

Consider AGAATGAGGTTAAGATCAGGGACACAGAATACAT, for which the PBM binding z-score was 2.54.

On to AGTCAAAGTTCACTAGGTGACGTAAGATTCAGCT, for which the PBM binding z-score came out at 7.82.

Sequence GCTGCTAGGTCAACTGATGGTCAGTTAAAGCTCG came in with a PBM binding z-score of 2.8.

On to GGCACGAGGGCATTCGAGTTGATAGCATGGCGAT, for which the PBM binding z-score was determined as 0.663.

ACTCGGAGGACAAAGGTCAGAGCAACGCCAGTGA came in with a PBM binding z-score of 7.86.

Turning to ACTCGGAGAACAAAGGTCAGAGCTACGCCAGTGA, the PBM binding z-score amounted to 5.98.

Turning to TAGCCTAGGTCATGGGCCCGTATACCACGCGAAC, the PBM binding z-score is 3.44.

In the case of ATATGTAGATTAAGGGTCATTCAGGTTGGTTCGC, the PBM binding z-score is 6.74.

As for CGTCAAAGTTCAACCAAGGTAACGTAAAGCACGC, the PBM binding z-score stood at 5.31.

Consider GATACAGGGTCAGTTAGAGGCCAGAGTATGGAAA, for which the PBM binding z-score amounted to 2.24.

On to ACATGTAGGTTAGCTGGGGTCATTCAGACTAGGC, for which the PBM binding z-score stood at 4.21.

For the sequence TCTATTAGTTGATTAGGGCAAACGAAACAGCGGA, the PBM binding z-score amounted to 0.317.

Consider AGTCAAAGTTCAGGACGAGGTAACCTAAAGCACG, for which the PBM binding z-score was determined as 4.24.

Take CGTCCAAGGTCAGGGAGGTCAGTGAATGCCGAGT: the PBM binding z-score is 4.29.

Sequence GCGACTGGGGCATCAGCAGGTTAACATAACTTAA gave a PBM binding z-score of 1.18.

The sequence CCTACTGGGCCAAGGTCATTGATCAGTCAAAGCA gave a PBM binding z-score of 4.15.

In the case of TAGCCTAGGTCATGCGGGCCAGTCTAGTGTCGGC, the PBM binding z-score worked out at 2.

Turning to ATCGAAAGGTCGAAGGTGAGTTTACCCACCCGAA, the PBM binding z-score came out at 4.38.

Regarding GCAGACAGGTGAAACGTAGGTAACTCAGGGTGGC, the PBM binding z-score amounted to 0.792.

For TCATACAGGTGAAGGTAACTCAGGTACGCAGTCG, the PBM binding z-score amounted to 1.3.

TAGCCTAGGTCATTCAGGGGCCAATATAGAAAGC gave a PBM binding z-score of 2.41.

In turn, CCTCACGGGTCAAGGTTATAGCACGGGTGGTACG came in with a PBM binding z-score of 3.05.

Consider TCGAGTGGGTTAGTCGGGGCATTCAGCCAACATA, for which the PBM binding z-score is -0.439.

The sequence CAAACTAGGCCAAAGGTCAAAGTCGAGCCAACCA showed a PBM binding z-score of 12.3.

For CAAACTAGGGCACCGGAAGGTCAAAGTCCGCATG, the PBM binding z-score was 6.22.

As for CTCGAAATGTCGGTTGAGGTGAGTATACGGATAA, the PBM binding z-score was determined as 0.0414.

The values are drawn from the supplement of paper PMC6555819.
